Common to all, as to conditions: concentration: 1 μM, replicates: in singlicate; n = 1
In assay [1] the test system is TTK.
Assay [2] concerns TXK.
Assay [3] concerns TYK2(JH1domain-catalytic).
Assay [4] has as its system TYK2(JH2domain-pseudokinase).
Assay [5] deals with TYRO3.
In assay [6] the test system is ULK1.
The subject of assay [7] is ULK2.
Assay [8] relates to ULK3.
For assay [9], the system named is T1, VEGFR2.
T1 construct: gene KDR

The test system of assay [10] is T2, VPS34.
T2 construct: gene PIK3C3
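Further: KINOMEscan kinase panel screen.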

For the compound `COC(=O)c1c(-c2ccccc2)c2cc(OC)ccc2c(=O)n1Cc1ccccc1`, the “%Inh” value amounted to 14% in [1]; 12% in assay [2]; 7% in assay [3]; 0% in assay [4]; 0% in assay [5]; 1% in assay [6]. In addition, the “%Inh” value is reported as 0% in assay [7], 0% in [8], 7% in assay [9] and 0% in [10].

For `COc1ccc(Nc2nccc(-c3cccc(NC(=O)c4cc5cc(F)ccc5[nH]4)c3)n2)cc1` [GSK1229782], the “%Inh” value is reported as 13% in assay [1]; 17% in assay [2]; 41% in assay [3]; 47% in assay [4]; 23% in assay [5]; 16% in [6]. For the same compound, the “%Inh” value worked out at 0% in assay [7], 23% in [8], 4% in assay [9] and 33% in [10].

Turning to `CS(=O)(=O)c1ccc(-c2nc3n(c2-c2ccncc2)CCC3)cc1` [SKF-105942], the “%Inh” value in assay [1] was 0%; in [2], 0%; in [3] it was 0%; in assay [4], 0%; in assay [5], 0%; in assay [6], 19%. Also, the “%Inh” value is reported as 0% in assay [7], 11% in assay [8], 0% in assay [9] and 0% in [10].

For the compound `Cc1c(Cn2ccn3c(=O)cc(N4CCOCC4)nc23)cccc1C(F)(F)F` [GSK2289044], the “%Inh” value stood at 1% in assay [1]; 0% in assay [2]; 0% in assay [3]; 0% in assay [4]; 0% in assay [5]; 7% in [6]. Moreover, the “%Inh” value in assay [7] is 0%; in assay [8] it was 0%; in [9] it was 1%; in assay [10], 95.1%.

As for `Fc1cc(Cl)ccc1Nc1ccnc2cc(I)ccc12` [GW551191], the “%Inh” value in assay [1] was 0%; in assay [2], 28%; in [3], 13%; in [4] it was 16%; in assay [5], 18%; in assay [6], 3%. Besides, the “%Inh” value in assay [7] was 0%; in assay [8], 0%; in assay [9] it was 6%; in assay [10], 2%.

Take `CC(C)(C)c1ccc(C(=O)Nc2cn3cc(Cl)ccc3n2)cc1`: the “%Inh” value was 0% in assay [1]; 0% in assay [2]; 0% in [3]; 0% in assay [4]; 9% in assay [5]; 0% in assay [6]. In addition, the “%Inh” value in assay [7] was 0%; in assay [8], 10%; in assay [9], 12%; in assay [10], 13%.

With `Cl.NC(=O)c1cccc(Nc2nccc(Nc3ccc(Oc4cccc(Cl)c4)c(Cl)c3)n2)c1` [GW659008], the “%Inh” value in [1] is 29%; in [2] it was 0%; in assay [3], 39%; in assay [4], 18%; in [5], 10%; in assay [6], 6%. Moreover, the “%Inh” value in [7] is on record as 0%; in assay [8] it was 0%; in assay [9] it was 0%; in assay [10], 9%.

Turning to `O=C(Nc1ccc2c(c1)OCO2)NC1CCN(c2ccnc(Nc3ccc(F)cc3)n2)C1` (stereo not drawn) [GSK1379724], the “%Inh” value in [1] is recorded as 26%; in assay [2], 43%; in assay [3], 9%; in assay [4], 33%; in assay [5] it was 0%; in assay [6] it was 9%. For the same compound, the “%Inh” value was determined as 0% in [7], 16% in assay [8], 0% in assay [9] and 0% in [10].

With `O=C(O)COc1ncnc2cc(-c3ccc4[nH]ncc4c3)sc12`, the “%Inh” value in [1] was 0%; in assay [2], 14%; in assay [3], 29%; in assay [4], 55%; in [5], 0%; in assay [6], 43%. The “%Inh” value is 26% in assay [7], 33% in [8], 36% in assay [9] and 27% in assay [10].

(Values after article PMC5540273 (PLoS ONE, 2017).)
